# Test results published in PubChem BioAssay AID2592 (National Center for Advancing Translational Sciences (NCATS), 2010).
# Results filed as inconclusive are left out. The source made the active and inactive calls. The call rests on the fitted dose curve; in most records, active means well fitted inhibition curve with a large enough effect; inconclusive means small, poorly fitted or top-dose-only effect, or effect the other way; inactive means flat fitted curve, though single readings scatter.
# Biological target: Lysosomal acid glucosylceramidase (Homo sapiens) (UniProt P04062)
# Test: qHTS Assay for Inhibitors and Activators of N370S glucocerebrosidase as a Potential Chaperone Treatment of Gaucher Disease: Activity in Non-Mutant Spleen Homogenate
# Conditions: human spleen homogenate GC, 4MU-glucoside fluorescence; series mostly up to 57.5 µM
# Description: NIH Chemical Genomics Center [NCGC] NIH Molecular Libraries Probe Production Centers Network [MLPCN] MLPCN Grant: MH086442-01 Assay Submitter (PI): Wei Zheng Glucocerebrosidase (GC) catalyzes the hydrolysis of beta-glucocerebroside to glucose and ceramide in lysosomes. Mutations in the glucocerebrosidase gene result in Gaucher disease, an autosomal recessive lysosomal storage disorder. Many of the mutations encountered in patients with Gaucher disease are missense alterations that may cause misfolding, decreased stability and/or mistrafficking of this lysosomal protein. […] These inhibitors include iminosugar analogs and three non-iminosugar inhibitors identified from a previous HTS of 62,000 compounds with the wild type recombinant enzyme. However, the enhancement of enzyme activity by the chaperone action of an enzyme inhibitor must be balanced against the direct inhibition of the enzyme. An enzyme activator could also function as a chaperone by binding to the enzyme and helping to correct its misfolding and mistrafficking. While activators for GC have not yet been identified, they may have better therapeutic potential than inhibitors. Therefore the discovery and development of chemical activators may provide a new strategy for the chaperone therapy. We have optimized a new assay using N370S mutant GC derived from the spleen of a Gaucher patient. […] In addition, the MLPCN compound library has expanded, which increases the chance of finding new and better probes. This confirmation assay tests for compound activity in spleen homogenate containing wildtype enzyme.
# NCGC Assay Protocol Summary: This is a fluorogenic enzyme assay with 4-methylumbelliferyl-beta-D-glucopyranoside as the substrate and wildtype glucocerebrosidase from human spleen homogenate as the enzyme preparation. Upon the hydrolysis of this fluorogenic substrate, the resulting product, […] which can be detected by a standard fluorescence plate reader. Data were normalized to the controls for basal activity (without enzyme) and 100% activity (with enzyme). The AC50 values were determined from concentration-response data modeled with the standard Hill equation. Assay buffer: 50 mM citric acid (titrated with potassium phosphate to pH 5.0), 100 mM potassium chloride, 10 mM sodium chloride, 1 mM magnesium chloride, 0.01% Tween-20. 1536-well assay protocol: (1) Add 2 ul/well of spleen homogenate (27 ug final) (2) Add 23 nL compounds in DMSO solution. The final titration was 0.5 nM to 58 uM. (3) Add 2 ul of substrate (1 mM final) (4) Incubate at 37C for 40 min. (5) Add 2 ul stop solution (1M NaOH and 1M Glycine mixture, pH 10) (6) Detect the assay plate in a ViewLux plate reader (PerkinElmer) with Ex=365 nm and Em=440nm. Keywords: Glucocerebrosidase, beta-glucosidase, Gaucher Disease, pharmacological chaperone, chaperone therapy, high throughput screening, glucocerebrosidase inhibitor, MLSMR, MLSCN, NIH Roadmap, qHTS and NCGC
# Sequence of Lysosomal acid glucosylceramidase (Homo sapiens) (P04062 whole entry, looked up): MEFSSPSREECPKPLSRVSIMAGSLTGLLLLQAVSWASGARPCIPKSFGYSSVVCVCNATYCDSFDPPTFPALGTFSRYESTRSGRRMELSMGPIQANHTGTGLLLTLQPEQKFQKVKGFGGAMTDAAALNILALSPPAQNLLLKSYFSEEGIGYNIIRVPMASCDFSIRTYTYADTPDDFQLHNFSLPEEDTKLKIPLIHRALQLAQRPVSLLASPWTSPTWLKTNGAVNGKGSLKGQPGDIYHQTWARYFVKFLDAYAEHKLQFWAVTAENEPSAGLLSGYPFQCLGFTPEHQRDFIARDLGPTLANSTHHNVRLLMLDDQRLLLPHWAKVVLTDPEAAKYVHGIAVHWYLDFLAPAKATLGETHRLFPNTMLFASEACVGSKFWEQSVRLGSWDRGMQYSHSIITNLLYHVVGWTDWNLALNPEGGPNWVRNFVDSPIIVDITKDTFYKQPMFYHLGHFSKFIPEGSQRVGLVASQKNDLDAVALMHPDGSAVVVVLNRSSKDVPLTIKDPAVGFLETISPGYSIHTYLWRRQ
row,SMILES,Potency
1,N#Cc1ccc(S(=O)(=O)N2CCN(c3nc(-c4cccs4)nc4ccccc34)CC2)cc1,2510 nM (active)
2,O=S(=O)(c1ccc(Cl)cc1)N1CCN(c2nc(-c3cccs3)nc3ccccc23)CC1,1000 nM (active)
3,S=C(NCCCc1cnc[nH]1)NCCCN(Cc1ccc(Cl)c(Cl)c1)c1ccc(Br)cn1,355 nM (active)
4,O=S(=O)(c1ccccc1C(F)(F)F)N1CCN(c2nc(-c3cccs3)nc3ccccc23)CC1,398 nM (active)
5,CC(C)C(C)NC(=O)CSc1nc2scc(-c3ccco3)c2c(=O)n1-c1ccccc1 (stereo not given),inactive
6,CC(C)(C)C(=O)OCCNc1nc(-c2ccccc2)nc2ccccc12,2240 nM (active)
7,Cc1cc(C)cc(N(CC(=O)NC2CCCCCC2)S(=O)(=O)c2c(C)[nH]c(=O)[nH]c2=O)c1,562 nM (active)
8,O=S(=O)(c1ccc2ccccc2c1)N1CCN(c2nc(-c3cccs3)nc3ccccc23)CC1,282 nM (active)
9,O=S(=O)(c1ccc2c(c1)OCCO2)N1CCN(c2nc(-c3cccs3)nc3ccccc23)CC1,447 nM (active)
10,NS(=O)(=O)c1ccc(S(=O)(=O)N2CCN(c3nc(-c4cccs4)nc4ccccc34)CC2)cc1,5010 nM (active)
